WT yeast gro inh = growth inhibition of WT yeast, mitochondrial fusion screen; inhibition, % at 10 µM; actives 2.1% (n = 190,000); AID 1362; mitochondrial fusion phenotypic screen, WT strain; in the data active = inhibition above about 58%; tested in S. cerevisiae
RAM inhibit = inhibitors of the yeast RAM network; S. cerevisiae dse1pr::URA3 reporter, 5-FOA growth OD615, 2 d; analog-sensitive cbk1-as2 kinase mutant strain; inhibition, % at 50 µM; actives 1.8% (n = 190,000); AID 868;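 active = inhibition above a set limit, 3 SD over mean compound inhibition, cut at about 8.4% in these data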;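 note: 0% = DMSO-only wells with no growth and 100% = 10 µM 1-NA-PP1 full growth; inhibition rescues growth on 5-FOA so higher OD means more RAM inhibition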
L major viab = Leishmania major promastigote growth inhibition; actives 9% (n = 200,000); inhibition, % at 10 µM; AID 1063; Leishmania major promastigotes, resazurin fluorescence viability; in the data active = inhibition above about 50%;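 note: promastigotes grown with compound for 44 hours at 28 °C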
CHOP inh = blocks CHOP induction under ER stress; CHO-K1 CHOP-promoter luciferase, tunicamycin-induced, 15-18 h; inhibition, % at 10 µM; actives 3.8% (n = 220,000);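 active = compounds that reduced the stress-induced luciferase reporter signal by more than about 70% of percent inhibition, limit read from the data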;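 note: 0% = tunicamycin plus vehicle and 100% = wells without tunicamycin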
* = called active by the depositor; x = no result given. Only some compounds are listed: those with a hit (about 13% of all), similar ones and a draw of the others.

SMILES	WT yeast gro inh	RAM inhibit	L major viab	CHOP inh
CCOC(=O)C1=C(C)N=C2SC(C(=O)OC)=CC(=O)N2C1c1ccc(OC)cc1 (configuration not stated)	84*	3	7	-19
CCn1c(=N)n(CC(O)c2ccccc2)c2ccccc21 (configuration not stated)	-10	2	12	0
Cc1ccc(P(C)(=O)c2ccc(C)cc2)cc1	-2	0	-2	-4
CCOC(=O)c1c(NC(=O)CSc2nc3ccccc3s2)sc(C)c1C	-13	11*	13	14
COc1ccc(CNC(=S)Nc2ccccc2-c2ccccc2)cc1	48	1	24	9
COc1ccc(-c2nn(-c3ccccc3)cc2CNC(=O)c2cccc([N+](=O)[O-])c2)cc1	10	4	52*	35
COc1ccc(-c2c[n+]3c(n2-c2ccccc2)SCC3)cc1	x	x	x	-5
CC1=NNC(=O)/C1=C\c1cn(-c2ccccc2)nc1-c1ccc(Cl)cc1	11	5	101*	108*
COC(=O)C1=C(C)NC2=C(C(=O)CCC2)C1c1cn(Cc2ccc(Cl)cc2Cl)nc1-c1ccccc1 (configuration not stated)	-9	6	57*	36
Cc1nn(-c2ccccc2)c(C)c1/C=N/NC(=O)CSc1nnc(SCc2ccc(Cl)cc2)s1	-6	0	2	29
Nc1nonc1C(=O)N/N=C/c1ccc(-c2cccc(C(=O)O)c2)o1	-20	3	-2	-11
O=C(CCN1C(=O)C2C3CCC(C3)C2C1=O)Nc1ccc(Br)cc1 (configuration not stated)	3	2	60*	2
COc1ccc([N+](=O)[O-])cc1NC(=O)C(C)Sc1nc(C)c(C)c(C)n1 (configuration not stated)	-16	2	47	-2
O=C(Nc1cccc([N+](=O)[O-])c1)Nc1cccc([N+](=O)[O-])c1	13	3	1	84*
CCCCC(=O)NC(=S)Nc1cccc(Cl)c1N1CCCCC1	10	6	11	-18
Cc1csc2ncnc(NC3CCN(Cc4ccccc4)CC3)c12	x	x	x	64
COc1ccc(/C=N/NC(=O)CCn2nc(C)cc2C)cc1O	x	x	x	-2
COC(=O)c1ccc(N/C(=N/S(=O)(=O)c2ccccc2)c2ccccc2)cc1	-2	2	11	-2
COc1ccc(/C=C2\SC(=S)N(NC(=O)c3ccncc3)C2=O)cc1OC	-13	6	-4	-3
Cc1ccc(-n2nnnc2SCC(=O)Nc2sccc2C#N)cc1	-2	5	-4	23
COc1ccccc1NS(=O)(=O)c1cccc(NC(=O)Nc2ccccc2)c1	-3	5	99*	41
COc1ccc(-c2ccnc(-c3ccc(OCCCF)cc3)n2)cc1	26	3	-6	71*
CC(=O)Nc1ccc(NC(=O)C(C)OC(=O)CNS(=O)(=O)c2cccc(Cl)c2)cc1 (configuration not stated)	-7	1	82*	8
CCOc1cc(CN2CCC(CO)(Cc3cccc(C(F)(F)F)c3)CC2)ccc1OC	5	1	85*	18
COc1cccc(-n2nnc3c(=O)n(CC(=O)N4CCC(Cc5ccccc5)CC4)cnc32)c1	-16	6	94*	29
SMILES	WT yeast gro inh	RAM inhibit	L major viab	CHOP inh
C=C(C)COc1ccc(-c2nc(N)ncc2Oc2ccccc2OC)c(O)c1	-8	3	14	93*
O=C(O)c1cc(C(F)(F)F)nc2c(C(F)(F)F)cccc12	-1	1	-1	19
COc1ccc(C(=O)CCc2nc3ccccc3s2)cc1	-2	1	1	8
C=CCn1c(SCc2ccc(Cl)cc2)nc2cc(C(=O)N3CCC(C(N)=O)CC3)ccc2c1=O	14	1	-3	83*
C=CCOc1c(Br)cc(CNc2ccc(NC(=O)CCC)cc2)cc1OCC	22	3	87*	34
CCOc1ccc(CC2c3cc(OCC)c(OCC)cc3CCN2C(=O)c2cc(OC)c(OC)c(OC)c2)cc1OCC (configuration not stated)	13	3	55*	22
COc1cc(CN2CCN(c3cccc(Cl)c3)CC2)cc(OC)c1OC	8	1	88*	x
Cc1ccc(C)c(Sc2ccc(NC(=O)CCl)cc2)c1	69*	-1	100*	-14
CC(C)(C)NC(=O)NC(=O)CSc1ncc(C(F)(F)F)cc1Cl	8	2	2	74*
Cn1c(SCc2cccc([N+](=O)[O-])c2)nc2c(c1=O)SCC2	4	4	16	75*
CCOC(=O)c1c(C)n(-c2ccc(C)cc2)c2ccc(OCC(O)CNCC3CCCO3)cc12 (configuration not stated)	72*	-1	100*	60
NC(=O)C1CCN(C(c2ccccc2)c2nnnn2C2CCCC2)CC1 (configuration not stated)	-6	0	-2	2
Cc1ccccc1S(=O)(=O)Cc1ccc(C(=O)NCc2ccc(F)cc2)o1	-4	2	9	21
CCc1cc(C(=O)OC)c(NC(=O)CC2Nc3cc(C)c(C)cc3NC2=O)s1 (configuration not stated)	-10	1	40	103*
Cc1ccc(Cn2c(=O)n(CCC(=O)NCc3ccc4c(c3)OCO4)c(=O)c3ccccc32)cc1	11	2	0	95*
O=C(Nc1nnc(-c2ccc(Cl)s2)o1)C1CC1	-5	5	61*	34
CC(C)n1c(C(F)(F)F)nc2cc(C(=O)N3CCCCC3)ccc21	x	x	x	-26
CCOC(=O)c1ccc(Oc2c(C)oc3c(CN4CCN(C)CC4)c(O)ccc3c2=O)cc1	29	0	100*	11
CN1CCN(C(=S)c2ccc([N+](=O)[O-])cc2)CC1	-6	1	66*	-19
CCOC(=O)C1CCCN(C(=O)C2c3ccccc3Oc3ccccc32)C1 (configuration not stated)	4	3	8	76*
CC(C)(C)NC(=O)c1cccc(NC(=O)CSc2ccccc2)c1	-5	-1	77*	25
O=C(COc1ccccc1)NCC(=O)Nc1cccc2ccccc12	-6	2	-5	34
CC(C)(C)N(CC#CCC1(O)c2ccccc2-c2ccccc21)CCO	-5	1	-2	1
Cn1nnnc1SCc1nc2scc(-c3ccc(Cl)cc3)c2c(=O)[nH]1	x	x	x	20
CC1=CC(C)(C)Nc2ccc(OC(=O)c3cccnc3)cc21	-1	1	101*	-359
COC(=O)c1cc(C(=O)OC)[nH]n1	5	1	-5	16
Clc1ccc(-c2c[n+](Cc3cccc(Cl)c3)c3n2CCC3)cc1	-10	0	100*	13
O=S(Cc1cc(Oc2ccccc2)nc(-c2ccccc2)n1)c1ccccc1 (configuration not stated)	1	7	12	41
